PubChem BioAssay (NCATS)
Unmarked numbers belong to inactive results. Records with an inconclusive call do not appear. Entries that show only a call come without a potency. The source made the active and inactive calls. Calls come from the whole dose curve; as a rule, active = well fitted curve in the direction sought with a large enough effect; inconclusive = small, poorly fitted or top-dose-only effect, or another doubt; inactive = no such curve, though single readings can be large; an effect the other way counts as inactive or inconclusive.

Assays:
[1] = qHTS assay for measurement of the activity of small molecule inhibitors on Zika virus induced Caspase-3 activity in human iPSC derived neural progenitor cells (hNPCs) (AID 1224857); note: nearly all actives have a fitted effect of over 65% in size
Outline: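 After overnight (16–20 h) culture at 350 cells/well, hNPCs get compound, then ZIKV 2 FFU/cell one hour later. Six hours on, Caspase-Glo 3/7 is added and luminescence measured.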

[2] = qHTS assay for measurement of the activity of small molecule inhibitors on Zika virus induced Caspase-3 activity in human astrocytoma cells (AID 1224859)
Outline: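 Inhibition of Zika-induced caspase-3/7 activity: SNB-19 cells, 1 h compound pretreatment, ZIKV 2 FFU/cell for 6 h at 37 C, Caspase-Glo luminescence read-out.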

[3] = NS1 protein of Zika virus - qHTS assay to identify small molecule inhibitors in human HEK 293 cells (AID 1347053); note: nearly all actives have a fitted effect of over 55% in size; note: potency is the fitted concentration of half-maximal effect
Outline: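 Compound-treated (1 h pre-infection) HEK 293 cells infected with ZIKV MR766, MOI = 0.5; after 24 h at 37 C, NS1 read by TR-FRET; data normalized to uninfected and infected controls.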

[4] = qHTS of pediatric cancer cell lines to identify multiple opportunities for drug repurposing: Primary screen for TC32 cells (AID 1347089); note: nearly all actives have a fitted effect of over 60% in size; note: potency is the fitted concentration of half-maximal effect
Outline: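 A viability screen of TC32 cells was run over 48 h, with primary MIPE doses spanning 0.78 nM–46 µM and NPC doses 0.59 nM–46 µM. ATP luminescence (CellTiter-Glo) served as the read-out.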

[5] = qHTS of pediatric cancer cell lines to identify multiple opportunities for drug repurposing: Primary screen for SJ-GBM2 cells (AID 1347091); note: potency is the fitted concentration of half-maximal effect
Outline: (§1)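 Viability measured as metabolically active cells via CellTiter-Glo luminescence following 48 hours of compound exposure, 11-point dilutions in confirmatory testing. 500-1,000 cells/well plated 5 hours before dosing; controls were DMSO and 2.3 µM bortezomib.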

[6] = qHTS of pediatric cancer cell lines to identify multiple opportunities for drug repurposing: Primary screen for A673 cells (AID 1347092); note: nearly all actives have a fitted effect of over 45% in size; note: potency is the fitted concentration of half-maximal effect
Outline: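 Titration-based qHTS on A673 cells: MIPE compounds spanned 11 points (0.78 nM to 46 µM final), NPC compounds 8 points (0.59 nM to 46 µM final). Viability after 48 h was measured by ATP luminescence.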

[7] = qHTS of pediatric cancer cell lines to identify multiple opportunities for drug repurposing: Primary screen for DAOY cells (AID 1347090); note: nearly all actives have a fitted effect of over 55% in size; note: potency is the fitted concentration of half-maximal effect
Outline: as §1

O=C1Nc2cc(Cl)ccc2Oc2ccccc21
Potency [1]: inactive | outcome [2]: inactive | Potency [3]: inactive | Potency [4]: inactive | Potency [5]: inactive | Potency [6]: inactive

O=C(OCC(COC(=O)c1cccnc1)(COC(=O)c1cccnc1)COC(=O)c1cccnc1)c1cccnc1
Potency [1]: inactive | outcome [2]: inactive | Potency [3]: inactive | Potency [4]: inactive | Potency [7]: inactive | Potency [6]: inactive

Cc1ccc(/C=N/n2c(-c3ccccc3)csc2=S)cc1
Potency [1]: inactive | outcome [2]: inactive | Potency [3]: inactive | Potency [4]: inactive | Potency [7]: inactive | Potency [5]: inactive | Potency [6]: inactive

O=[N+]([O-])c1ccc(O)c2ncccc12
Potency [1]: inactive | outcome [2]: inactive | Potency [4]: 13.3 µM (active) | Potency [7]: 2.66 µM (active) | Potency [5]: 2.66 µM (active)

CCOC(=O)Oc1ccc(CCNC(=O)[C@H](CCSC)NC(C)=O)cc1OC(=O)OCC
Potency [1]: inactive | outcome [2]: inactive | Potency [3]: inactive | Potency [7]: inactive | Potency [5]: inactive | Potency [6]: inactive

O=C1NCCN1CCN1CCC(c2cn(-c3ccc(F)cc3)c3ccc(Cl)cc23)CC1
Potency [1]: inactive | outcome [2]: inactive | Potency [3]: 7.08 µM (active) | Potency [5]: 10.6 µM (active)

CCc1cc2cc(OC)c(OC)cc2c(Cc2ccccc2)n1
Potency [1]: inactive | outcome [2]: inactive | Potency [3]: inactive | Potency [7]: inactive | Potency [6]: inactive

COC(=O)c1cc(S(N)(=O)=O)ccc1OC
Potency [1]: inactive | outcome [2]: inactive | Potency [3]: inactive | Potency [4]: inactive | Potency [5]: inactive | Potency [6]: inactive

O=c1[nH]sc2cc(Cl)ccc12
Potency [1]: inactive | outcome [2]: inactive | Potency [3]: inactive | Potency [6]: 0.001 µM (active)

CC(C)C(=O)OCc1cccc(OC(=O)[C@@H]2N3C(=O)[C@@H](NC(=O)Cc4ccccc4)[C@H]3SC2(C)C)c1
Potency [1]: inactive | outcome [2]: inactive | Potency [3]: inactive | Potency [7]: inactive | Potency [5]: inactive

CCC[C@H](N[C@@H](C)C(=O)N1[C@H](C(=O)O)C[C@@H]2CCCC[C@@H]21)C(=O)OCC
Potency [1]: inactive | outcome [2]: inactive | Potency [3]: inactive | Potency [7]: inactive | Potency [5]: inactive

CC(CC1c2ccccc2CCc2ccccc21)CN(C)C (centres undefined)
Potency [1]: inactive | outcome [2]: inactive | Potency [3]: inactive | Potency [4]: inactive | Potency [6]: inactive

CN1CCCN=C1/C=C/c1cccs1
Potency [1]: inactive | outcome [2]: inactive | Potency [3]: inactive | Potency [7]: inactive | Potency [5]: inactive | Potency [6]: inactive

CSc1ccc(/C=C2/C(C)=C(CC(=O)O)c3cc(F)ccc32)cc1
Potency [1]: inactive | outcome [2]: inactive | Potency [3]: inactive | Potency [7]: inactive | Potency [5]: inactive | Potency [6]: inactive

O=C(CCCl)NCc1ccccc1
Potency [1]: inactive | outcome [2]: inactive | Potency [3]: inactive | Potency [7]: inactive | Potency [5]: inactive | Potency [6]: inactive

Cc1cc(O)c(C)c(C)c1O
Potency [1]: inactive | outcome [2]: inactive | Potency [3]: inactive | Potency [5]: inactive

COC(=O)C1=C(C)NC(C)=C(C(=O)OCCc2ccc(N3CCN(C(c4ccccc4)c4ccccc4)CC3)cc2)C1c1cccc([N+](=O)[O-])c1 (centres undefined)
Potency [1]: inactive | outcome [2]: inactive | Potency [3]: inactive | Potency [7]: inactive | Potency [5]: inactive | Potency [6]: inactive

Nc1nc2ccccc2n1Cc1ccc(F)cc1
Potency [1]: inactive | outcome [2]: inactive | Potency [3]: inactive | Potency [7]: inactive

CCOc1ncc(F)c(=O)[nH]1
Potency [1]: inactive | outcome [2]: inactive | Potency [3]: inactive | Potency [7]: inactive | Potency [5]: inactive

NC(=O)COCCN1CCN(C(c2ccccc2)c2ccc(Cl)cc2)CC1 (centres undefined)
Potency [1]: inactive | outcome [2]: inactive | Potency [3]: inactive | Potency [7]: inactive | Potency [5]: inactive | Potency [6]: inactive

Cc1ccc(-c2ccccc2C#N)cc1
Potency [1]: inactive | outcome [2]: inactive | Potency [3]: inactive | Potency [7]: inactive | Potency [5]: inactive | Potency [6]: inactive

O=C1[C@@H]2[C@H]3CC[C@H](C3)[C@@H]2C(=O)N1CCCCN1CCN(c2ncccn2)CC1
Potency [1]: inactive | outcome [2]: inactive | Potency [3]: inactive | Potency [7]: inactive | Potency [5]: inactive | Potency [6]: inactive

Cc1cc(O)c2c(O)c3c(O)cccc3cc2c1
Potency [1]: inactive | outcome [2]: inactive | Potency [3]: inactive | Potency [7]: inactive | Potency [5]: inactive | Potency [6]: inactive

CCCCC/C=C\C/C=C\CCCCCCCC(=O)NC(C)c1ccccc1 (centres undefined)
Potency [1]: inactive | outcome [2]: inactive | Potency [3]: inactive | Potency [7]: inactive | Potency [5]: inactive

CCCCCCOC(=O)NC(=N)c1ccc(NCc2nc3cc(C(=O)N(CCC(=O)OCC)c4ccccn4)ccc3n2C)cc1
Potency [1]: inactive | outcome [2]: inactive | Potency [3]: inactive | Potency [7]: inactive | Potency [5]: 21.1 µM (active)

Cc1ccc(C(C)OC(=O)C2(C)CCC(C(=O)O)C2(C)C)cc1 (centres undefined)
Potency [1]: inactive | outcome [2]: inactive | Potency [3]: inactive | Potency [5]: inactive | Potency [6]: inactive

Cc1oc(-c2ccccc2)nc1CCC(=O)c1ccc(CC2SC(=O)NC2=O)cc1 (centres undefined)
Potency [1]: inactive | outcome [2]: inactive | Potency [3]: inactive | Potency [5]: inactive | Potency [6]: inactive

CC(=O)N(c1onc(C)c1C)S(=O)(=O)c1ccc(N)cc1
Potency [1]: inactive | outcome [2]: inactive | Potency [3]: inactive | Potency [7]: inactive | Potency [5]: inactive | Potency [6]: inactive

CCCCCN(CCCOC)C(=O)C(CCC(=O)O)NC(=O)c1ccc(Cl)c(Cl)c1 (centres undefined)
Potency [1]: inactive | outcome [2]: inactive | Potency [3]: inactive | Potency [4]: inactive | Potency [5]: inactive | Potency [6]: inactive

NS(=O)(=O)c1ccc(N2CCCCS2(=O)=O)cc1
Potency [1]: inactive | outcome [2]: inactive | Potency [3]: inactive | Potency [7]: inactive | Potency [5]: inactive | Potency [6]: inactive

CCCCC(=O)OCC(=O)[C@H]1[C@H](C)C[C@H]2[C@@H]3C[C@H](F)C4=CC(=O)C=C[C@]4(C)[C@@]3(F)[C@@H](O)C[C@@]21C
Potency [1]: inactive | outcome [2]: inactive | Potency [3]: inactive | Potency [7]: inactive | Potency [5]: inactive | Potency [6]: inactive
